# Laboratory results as given in PubChem BioAssay (NCATS).
# Values without a mark were called inactive. Results filed as inconclusive are left out. Where a call stands in place of a potency, no number is given. Calls of active or inactive are those of the source. Unless noted, calls come from the whole dose curve; as a rule, active = well fitted curve in the direction sought with a large enough effect; inconclusive = small, poorly fitted or top-dose-only effect, or another doubt; inactive = no such curve, though single readings can be large; an effect the other way counts as inactive or inconclusive.
# Experiments:
# [1] = molecular target: Calcium and integrin-binding protein 1 (Homo sapiens) (UniProt Q99828); assay: Confirmatory qHTS for Identification of Calcium Integrin Binding Protein 1 (CIB1) Competitor (AID 1508617); settings: CIB1 binding competition assay, biochemical qHTS; series mostly up to 114 µM; note: nearly all actives have a fitted effect of over 65% in size
# Sequence of Calcium and integrin-binding protein 1 (Homo sapiens) (Q99828 whole entry, looked up): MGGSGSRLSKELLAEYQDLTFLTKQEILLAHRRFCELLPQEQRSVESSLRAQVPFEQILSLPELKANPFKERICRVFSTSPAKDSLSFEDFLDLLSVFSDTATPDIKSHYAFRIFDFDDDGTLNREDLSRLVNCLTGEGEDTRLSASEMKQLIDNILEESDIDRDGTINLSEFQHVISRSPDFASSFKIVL
# In short: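 FP competition: CIB1-GST (1 uM final) in 5 mM HEPES pH 7.4, 125 mM NaCl, 5 mM CaCl2, 0.01% Tween20 preincubated 15 min RT with compounds (up to 114 uM), then FITC-alphaIIb peptide (100 nM), 15 min RT; Ex 480/Em 540.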
# [2] = qHTS of pediatric cancer cell lines to identify multiple opportunities for drug repurposing: Primary screen for SK-N-SH cells (AID 1347098); settings: SK-N-SH viability, CellTiter-Glo luminescence, 48 h; note: potency is the fitted concentration of half-maximal effect; nearly all actives have a fitted effect of over 65% in size
# In short: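 Cells (500-1,000/well) rested 5 h, then received compounds for 48 h; metabolically active cells were measured by CellTiter-Glo luminescence. Final concentrations spanned up to 46 µM (MIPE, 11-point) or 0.59 nM-46 µM (NPC, 8-point) in primary screens, 11-point in follow-ups.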
# [3] = qHTS of pediatric cancer cell lines to identify multiple opportunities for drug repurposing: Primary screen for Rh18 cells (AID 1347102); settings: Rh18 rhabdomyosarcoma viability, CellTiter-Glo luminescence, 48 h; note: potency is the fitted concentration of half-maximal effect; nearly all actives have a fitted effect of over 65% in size
# In short: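 Viability after 48 h compound treatment at 37C, 500-1,000 cells/well, read as ATP luminescence with CellTiter-Glo. Primary screens used 11-point (MIPE, 0.78 nM-46 µM) or 8-point (NPC, 0.59 nM-46 µM) final concentrations; follow-up screens used 11-point dilutions.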
# [4] = qHTS of pediatric cancer cell lines to identify multiple opportunities for drug repurposing: Primary screen for MG 63 (6-TG R) cells (AID 1347105); settings: MG 63 (6-TG R) viability, CellTiter-Glo, 48 h; note: potency is the fitted concentration of half-maximal effect; nearly all actives have a fitted effect of over 50% in size
# In short: (§1)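 Quantitative HTS format: each compound titrated (MIPE 11 points from 0.78 nM, NPC 8 points from 0.59 nM) onto cells plated 5 hours earlier. After 48 h at 37 degrees C, CellTiter-Glo luminescence was recorded.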
# [5] = molecular target: Protein phosphatase 1D (Homo sapiens) (UniProt O15297); assay: Rhodamine-PBP qHTS Assay for Modulators of WT P53-Induced Phosphatase 1 (WIP1) (AID 1347425); settings: recombinant WIP1, Rhodamine-PBP phosphate fluorescence, real-time; series mostly up to 57.5 µM
# Sequence of Protein phosphatase 1D (Homo sapiens) (O15297 whole entry, looked up): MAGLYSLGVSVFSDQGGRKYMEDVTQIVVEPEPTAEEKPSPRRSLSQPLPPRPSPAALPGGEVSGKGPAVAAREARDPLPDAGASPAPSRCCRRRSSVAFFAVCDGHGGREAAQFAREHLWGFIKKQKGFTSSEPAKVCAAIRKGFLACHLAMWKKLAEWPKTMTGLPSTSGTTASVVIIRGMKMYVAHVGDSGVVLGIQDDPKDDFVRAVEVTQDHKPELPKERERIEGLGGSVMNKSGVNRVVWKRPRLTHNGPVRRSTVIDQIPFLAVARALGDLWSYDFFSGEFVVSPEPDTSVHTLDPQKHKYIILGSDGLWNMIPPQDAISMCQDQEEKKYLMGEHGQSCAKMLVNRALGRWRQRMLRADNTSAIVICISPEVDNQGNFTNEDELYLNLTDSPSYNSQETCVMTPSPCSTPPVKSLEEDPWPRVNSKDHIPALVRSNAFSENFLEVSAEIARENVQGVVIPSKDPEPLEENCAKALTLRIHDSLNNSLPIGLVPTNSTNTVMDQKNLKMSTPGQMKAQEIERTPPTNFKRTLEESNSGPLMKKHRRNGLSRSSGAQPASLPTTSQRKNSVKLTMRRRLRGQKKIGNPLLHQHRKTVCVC
# In short: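 WIP1 (5 nM final) was preincubated with compound for 1 hour at room temperature. It then dephosphorylated 10 uM VEPPL-pS-QETFS peptide in Tris-HCl pH 7.5 with 30 mM MgCl2. Released Pi was detected by 10 uM Rh-PBP fluorescence (ex 525/em 598 nm) read at 1-min intervals for 11 min, as delta f1 - f0.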
# [6] = Primary qHTS for inhibitors of La Crosse Virus (LACV) - induced cell death in SH-SY5Y cells (AID 1508616); settings: SH-SY5Y LACV cytopathicity rescue, ATP luminescence, 6 d; series mostly up to 9.63 µM;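 note: top concentration of the series differs between compounds; higher means more rescue of cells from virus-induced death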
# In short: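 SH-SY5Y, 6000 cells/well; cpd via pin tool in DMSO; LACV 0.01 MOI; 6 d 37C 5% CO2; ATPLite, 5 min RT; luminescence normalized to ±virus DMSO controls.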
# [7] = A High-Content qHTS Against Drug Library for the Identification of Small Molecules that Inhibit DYT1 Early Onset Primary Dystonia-Associated Cell Pathology (AID 1645839; calls by dose curve); settings: HEK293 Flp-In EGFP-delE TorsinA, punctate imaging, 48 h; series mostly up to 46.1 µM
# In short: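 Cells were seeded and left for 24 h, then dosed with compound alongside tetracycline induction of mutant EGFP-TorsinA. They were incubated for 48 h, fixed in 4% paraformaldehyde, permeabilized and imaged for mislocalization (%pathology) and cell count.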
# [8] = molecular target: Cytochrome P450 3A4 (Homo sapiens) (UniProt P08684); assay: Cytochrome P450 family 3 subfamily A member 4 (CYP3A4) small molecule antagonists: luciferase qHTS assay (AID 1645841; active = well fitted curve in the direction sought with a large enough effect in the repeat runs; an effect the other way counts as inactive or inconclusive; note: nearly all actives have a fitted effect of over 45% in size); settings: P450-Glo CYP3A4 enzyme assay, luciferin luminescence; series mostly up to 57.4 µM
# Sequence of Cytochrome P450 3A4 (Homo sapiens) (P08684 whole entry, looked up): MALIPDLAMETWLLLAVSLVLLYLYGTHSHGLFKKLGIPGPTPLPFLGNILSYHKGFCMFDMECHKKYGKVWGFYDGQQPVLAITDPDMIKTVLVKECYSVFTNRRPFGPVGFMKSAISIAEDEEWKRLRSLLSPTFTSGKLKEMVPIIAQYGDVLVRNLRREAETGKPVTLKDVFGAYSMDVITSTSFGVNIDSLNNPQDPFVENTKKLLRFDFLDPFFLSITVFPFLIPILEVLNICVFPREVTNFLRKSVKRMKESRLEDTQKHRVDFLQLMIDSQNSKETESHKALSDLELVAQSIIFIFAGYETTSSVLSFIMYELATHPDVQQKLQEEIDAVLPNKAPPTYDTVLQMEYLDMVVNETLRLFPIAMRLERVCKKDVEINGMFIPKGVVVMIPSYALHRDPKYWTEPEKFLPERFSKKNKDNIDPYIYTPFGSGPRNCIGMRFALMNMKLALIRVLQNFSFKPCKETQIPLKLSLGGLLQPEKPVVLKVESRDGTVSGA
# In short: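 P450-Glo CYP3A4 enzyme with proluciferin substrate preincubated 10 min with compound at room temperature, then NADPH regeneration 1 h. Luciferin detection reagent added for 20 min; luminescence recorded. Ketoconazole positive control.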
# [9] = molecular target: Cytochrome P450 3A4 (Homo sapiens) (UniProt P08684); assay: qHTS Assay for Activators of Cytochrome P450 3A4 (AID 885); settings: recombinant CYP3A4, Luciferin-PPXE luminescence, 60 min; series mostly up to 57.1 µM; note: nearly all actives have a fitted effect of over 65% in size
# In short: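 Human CYP3A4 dealkylates Luciferin-PPXE to luciferin, which luciferase detection converts to light. Substrate was at its KM (25uM), buffer 200mM KPO4, reaction 60 min at RT.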
# [10] = Counterscreen qHTS for small molecule stabilizers of the endoplasmic reticulum resident proteome: GLuc-NoTag assay (AID 1508627); settings: Gaussia luciferase NoTag secretion counterscreen, luminescence, thapsigargin 100 nM for final 4 h; series mostly up to 76.4 µM
# In short: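 Counterscreen line: SH-SY5Y-GLuc-NoTag. Seed, 5 h; compound, 19 h; thapsigargin 100 nM, 4 h; 37C/5% CO2. Readout: secreted GLuc luminescence, coelenterazine 0.07x final, no lysis.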
# [11] = Confirmatory qHTS for small molecule stabilizers of the endoplasmic reticulum resident proteome: Secreted ER Calcium Modulated Protein (SERCaMP) assay (AID 1508628); settings: SERCaMP secreted luciferase ER calcium/proteostasis reporter; series mostly up to 76.3 µM; note: potency is the fitted concentration of half-maximal effect; nearly all actives have a fitted effect of over 40% in size
# In short: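 Reporter secretion upon ER calcium depletion (100 nM thapsigargin, 4 h, 37C) is measured as medium luminescence with coelenterazine, after 16 h compound pretreatment of SH-SY5Y-GLuc-SERCaMP cells; primary at three concentrations up to 38.3 uM, follow-up at 11 (up to 76.6 uM).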
# [12] = qHTS of pediatric cancer cell lines to identify multiple opportunities for drug repurposing: Primary screen for TC32 cells (AID 1347089); settings: TC32 Ewing sarcoma viability, CellTiter-Glo luminescence, 48 h; series mostly up to 45.8 µM; note: nearly all actives have a fitted effect of over 60% in size
# In short: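 Measured quantity: luminescence from CellTiter-Glo, reflecting metabolically active TC32 cells following 48 h of compound. Curves came straight from multi-point titrations, with 8 or 11 points in primary and 11 in confirmatory screening.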
# [13] = qHTS of pediatric cancer cell lines to identify multiple opportunities for drug repurposing: Primary screen for RD cells (AID 1347104); settings: RD rhabdomyosarcoma viability, CellTiter-Glo luminescence, 48 h; note: potency is the fitted concentration of half-maximal effect; nearly all actives have a fitted effect of over 55% in size
# In short: as §1
# MCC-13 = assay: qHTS assay to identify novel small-molecules to repurpose for Merkel cell carcinoma treatment (AID 1296009); settings: MCC and control cell lines, CellTiter-Glo viability, 72 h; series mostly up to 46 µM; note: nearly all actives have a fitted effect of over 60% in size
# In short: (§2)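 Dose-response viability screen; 72 hr exposure at 37 degree celsius; CellTiter-Glo added, 10 min room temperature, luminescence read; RLUs scaled between no-cell and DMSO wells.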
# MCC-26 = assay: as above; settings: MCC and control cell lines, CellTiter-Glo viability, 72 h; series mostly up to 46 µM
# In short: as §2
# [14] = qHTS Assay for Identifying Gametocytocidal Compounds (AID 743244);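 note: actives lower the fluorescent signal which means gametocytes are killed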; settings: P. falciparum 3D7 stage III-V gametocytes, alamarBlue, 72 h; max response: active compounds read low
# In short: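 Fluorescence at Ex 525/Em 598 nm, recorded 24 h after alamarBlue addition, reports residual metabolic activity of 3D7 gametocytes (stages III–V) following 72 h compound exposure at 37 °C, 5% CO2.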
# astro = assay: Drug repurposing screens with cells derived from glioblastoma tumor samples (AID 1345199); settings: viability, ATP luminescence, 48 h; series mostly up to 45.9 µM; note: nearly all actives have a fitted effect of over 40% in size
# In short: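 Primary testing used CD133+ neurospheres from four GBM patients, seven concentrations, 48 h exposure and ATP-based viability; confirmation added three slower-growing patient lines.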
# [15] = NCATS anti-infectives library activity on the primary C. elegans qHTS viability assay (AID 1745855; calls by dose curve); settings: C. elegans worm area imaging, day 7; series mostly up to 41.8 µM
# In short: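 GFP read-out by 488 nm laser cytometry at day 0, 3 and 7, gated on object perimeter, area and peak intensity, scored viability of PE254-GFP-FLuc worms exposed to compound in S medium with bacterial capsules at 21 °C.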
smiles,measurement,setting,value
Cn1cnc(-c2nccc3c(=O)[nH]c(OCCCC(F)(F)F)nc23)c1,outcome,[1],inactive
CCN(CC)c1ccc(C(=C2C=CC(=[N+](CC)CC)C=C2)c2cc(S(=O)(=O)O)ccc2S(=O)(=O)[O-])cc1,Potency,[2],3.86 µM (active)
same,Potency,[3],11.9 µM (active)
same,Potency,[4],16.8 µM (active)
same,outcome,[5],inactive
same,outcome,[6],inactive
same,outcome,[7],inactive
Cc1ccc(C(=O)N2CCN(c3ccc([N+](=O)[O-])cc3)CC2)cc1Cl,outcome,[8],inactive
Oc1ccc(Nc2nc(-c3ccc(Cl)cc3)cs2)cc1,Potency,[9],inactive
same,Potency,[10],inactive
same,Potency,[11],2 µM (active)
CS(=O)(=O)c1ccc(-c2cn3ccccc3n2)cc1,outcome,[12],inactive
same,Potency,[13],23.7 µM (active)
same,outcome,[5],inactive
same,outcome,[6],inactive
same,outcome,[7],inactive
same,outcome,MCC-13,inactive
same,outcome,MCC-26,inactive
CCNC(=O)[C@@H]1CCCN1C(=O)[C@H](CCCN=C(N)N)NC(=O)[C@H](CC(C)C)NC(=O)[C@@H](CC(C)C)NC(=O)[C@H](Cc1ccc(O)cc1)NC(=O)[C@H](CO)NC(=O)[C@H](Cc1c[nH]c2ccccc12)NC(=O)[C@H](Cc1cnc[nH]1)NC(=O)[C@@H]1CCC(=O)N1,max response,[14],2.85%
same,Potency,astro,inactive
N#C[C@@H]1C[C@@H]2C[C@@H]2N1C(=O)[C@@H](N)C12CC3CC(CC(O)(C3)C1)C2,max response,[14],-8.8%
same,Potency,[15],inactive
